Hits are enriched below; roughly 6.2% of the tested compounds scored in any of these assays.
HT1080 IDH1KD tx: toxicity to HT-1080 IDH1 knockdown cells (counter line); HT-1080 IDH1 knockdown viability, ATP luminescence, 48 h; Potency, µM (top dose mostly 46.1 µM), most hits filed as cytotoxic; hit rate 2% among 360,000; AID 686971
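Cytotoxicity counter-line: IDH1KD HT-1080, 48 h, CellTiter-Glo. Curves classed by r2, magnitude and activity.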
ATXN2 expr inh: ATXN2 expression inhibition | HEK-293 ATXN2-luciferase reporter, luminescence, 24 h | Potency, µM (highest dose often 57 µM), usual class: inhibitors | hit rate 0.72% among 360,000 | AID 1745845; note: nearly all actives have a fitted effect of over 55% in size
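qHTS (up to 57 uM final) was run with 24 h compound exposure of reporter cells at 37 °C. Each well was multiplexed: SteadyGlo luminescence measured ATXN2-luciferase expression after a fluorogenic Gly-Phe-AFC viability readout (25 uM final).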
HT1080NT lethal: kills 2HG-producing HT-1080-NT fibrosarcoma cells; HT-1080-NT fibrosarcoma viability, CellTiter-Glo ATP luminescence, 48 h; Potency, µM (highest dose often 46.1 µM), actives largely listed as cytotoxic; hit rate 1.6% among 360,000;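 note: NT is the 2HG producing partner of a matched IDH1 knockdown line; nearly all actives have a fitted effect of over 55% in size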
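Read-out is CellTiter-Glo luminescence after 10 minutes at room temperature, following 48 hours' compound treatment of HT-1080-NT cells (750 cells/well, RPMI, 5% FBS, 37 degrees C).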
KB-V1 MDR tox: kills drug-selected multidrug resistant KB-V1 cells. KB-V1 MDR cells viability, CellTiter-Glo, 72 h. Potency, µM (highest dose often 46.1 µM), hits mostly cytotoxic. hit rate 3.4% among 400,000. AID 1347076; note: nearly all actives have a fitted effect of over 60% in size
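Luminescent ATP read-out (CellTiter-Glo, 10 min) measures survival of drug-selected KB-V1 MDR cells after 72 h, 37 degrees C compound exposure. Medium: phenol-red-free DMEM, 10% FBS. Values from fitted concentration-response curves.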
KB-3-1 tox: KB-3-1 parental cell cytotoxicity; KB-3-1 viability, CellTiter-Glo ATP luminescence, 72 h; Potency, µM (doses to about 46.1 µM), hits mostly cytotoxic; hit rate 1.4% among 400,000; AID 1347075; note: nearly all actives have a fitted effect of over 60% in size
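Here the drug-naive KB-3-1 line serves as comparator for MDR sub-line selectivity; cells received compound titrations, 72 h at 37 °C, then CellTiter-Glo readout.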
S2 tox: viability counter-screen for ATXN expression inhibitors. Potency, µM (top dose mostly 56.7 µM), actives largely listed as cytotoxic. hit rate 0.49% among 400,000. S2 cells (HEK-293 line with an ATXN2-luciferase reporter) viability, CellTiter-Fluor protease fluorescence, 24 h; note: nearly all actives have a fitted effect of over 40% in size
Numbers stand for hits; 0 = inactive; ? = inconclusive; - = no result given; [ ] = another dose, or the depositor's remark. Calls come from the whole dose curve; as a rule, active = well fitted curve in the direction sought with a large enough effect; inconclusive = small, poorly fitted or top-dose-only effect, or another doubt; inactive = no such curve, though single readings can be large; an effect the other way counts as inactive or inconclusive.

SMILES	HT1080 IDH1KD tx	ATXN2 expr inh	HT1080NT lethal	KB-V1 MDR tox	KB-3-1 tox	S2 tox
CN(C)C(=O)c1ccc(SC(=S)NCc2ccccc2)cc1	0	0	?	?	6.5µM	0
Cc1cccc(NC(=O)CSC2=Nc3ccccc3C3=NC(CCC(=O)NCc4ccc(F)cc4)C(=O)N23)c1 (centres undefined)	-	0	-	0	0	?
COc1ccccc1NS(=O)(=O)c1cc(NC(=O)Nc2ccc(Cl)cc2Cl)ccc1N1CCCCC1	0	0	0	10µM	?	?
COc1ccc(CCNC(=O)C2CCCN(c3nc4c(C)cc(C)cc4s3)C2)cc1OC (centres undefined)	-	-	-	0	0	-
COc1cccc(OCC(=O)Nc2cc(Cl)ccc2Oc2ccccc2)c1	0	28µM	0	0	?	?
COc1cccc(OC)c1C(=O)N1CCN(Cc2ccccc2C(F)(F)F)CC1	0	0	0	0	0	0
O=C(NC(NC(=S)Nc1ccccc1Cl)C(Cl)(Cl)Cl)c1cccc(Cl)c1 (centres undefined)	?	?	?	20.6µM	?	?
COc1ccc(Cn2nnnc2CN(Cc2cc3cc(C)ccc3[nH]c2=O)C2CCCC2)cc1	0	0	0	16.4µM	0	0
CS(=O)(=O)N(Cc1ccccc1)c1ccc(C(=O)Nc2cccc(Cl)c2)cc1	-	0	-	0	0	-
CCc1nnc2c(Nc3cc(OC)c(Cl)cc3OC)nc3ccccc3n12	-	0	-	0	0	0
COC(=O)c1ccc(NC(=O)C(=O)N2CCN(C(=S)Nc3cccc(OC)c3)CC2)cc1	0	0	0	18.4µM	0	0
CCOc1cc(-c2c(C#N)c(N)nc3c2CCCC3C)ccc1O (centres undefined)	?	0	?	18µM	?	0
COc1cc(Cl)cc2c1Sc1ccccc1/C2=C/CCN(C)C	?	0	?	?	?	0
O=C(c1ccc(S(=O)(=O)N2CCCCC2)cc1)N1CCc2ccccc2C1	0	0	0	?	0	-
CCCCCCCCc1ccc(CCC(N)(CO)CO)cc1	-	31µM	-	-	-	-
Oc1ccc(/C=N/Nc2ccnc3cc(Cl)ccc23)c(O)c1	0	-	0	0	0	?
Cc1ccc(C)c(CN2C(=O)c3ccccc3S(=O)c3ccc(C(=O)NCCC4=CCCCC4)cc32)c1 (centres undefined)	-	0	-	0	0	0
Cc1[nH]c(-c2ccc(F)cc2)cc1C(=O)N1CCN(c2ccc(Cl)cc2)CC1	0	14.1µM	0	0	0	?
COc1ccc2c(C)c(CC(=O)NCCc3ccccc3)c(=O)oc2c1OC	-	0	-	0	0	0
COc1cc(OC)c2c(-c3cccc(-c4ccc(OC(F)(F)F)cc4)c3)cc(=O)oc2c1	0	0	0	0	0	0
O=C(NCCc1nc2ccccc2n1CCCOc1ccc2ccccc2c1)C1CCCCC1	-	-	-	0	0	-
CC(=O)Nc1ccc(OCc2cccc([N+](=O)[O-])c2)cc1	0	0	0	0	0	0
CC1CCC(NC(=O)CN(C)CC(=O)Nc2ccc(F)cc2)CC1 (centres undefined)	0	0	0	23µM	0	0
CCOc1ccc(-n2cc(C(=O)NCc3ccco3)c3cc(OC)c(OC)cc3c2=O)cc1	0	0	0	0	0.52µM	?
COc1ccc(C(C)(O)c2nc(-c3ccccc3)cs2)cc1 (centres undefined)	16µM	0	?	?	?	0
SMILES	HT1080 IDH1KD tx	ATXN2 expr inh	HT1080NT lethal	KB-V1 MDR tox	KB-3-1 tox	S2 tox
CC12CCC(=O)C=C1CCC1C2CCC2(C)C(C(=O)CO)CC(O)C12 (centres undefined)	0	0	0	0	0	0
Cc1ccc(SCCC(=O)Nc2ccccc2C(=O)NC(C)C)cc1	0	0	0	2.9µM	0	0
CCCOc1ccccc1C1NC(=O)NC(C)=C1C(=O)OCc1ccccc1 (centres undefined)	?	?	?	20.6µM	0	0
COc1cc(/C=C2\N=C(c3ccccc3)NNC2=O)cc(OC)c1OC	3.3µM	0	4.6µM	4.1µM	4.6µM	0
O=[N+]([O-])c1ccc(Cl)cc1C=NNc1ccccn1	?	0	0	0	0	?
Cc1ccc(OCCCCNC(C)(C)C)c([N+](=O)[O-])c1	0	0	0	23µM	0	0
COc1ccc(-c2noc(-c3ccccc3C(=O)Nc3cccnc3)n2)cc1OC	0	0	0	0	0	?
COc1ccc(Nc2nc(-c3cccs3)nc3ccccc23)c(OC)c1	0	0	0	?	?	0
COc1ccccc1OCc1ccc(C(=O)N2CCN(C(=O)c3ccco3)CC2)cc1	0	0	0	5.17µM	0	0
COc1ccc(C(=O)Nc2nc(-c3nnn(-c4cc(OC)ccc4OC)c3C)ns2)cc1	-	0	-	0	0	0
Cc1c(C(=S)Nc2ccccc2)cnn1-c1ccc([N+](=O)[O-])cc1	0	0	0	18µM	?	?
O=C(NCCc1ccccc1)C(c1cccs1)N(C(=O)CCl)c1ccc(Cl)cc1 (centres undefined)	1.64µM	4.47µM	3.66µM	?	?	5.01µM
COc1ccc(-c2c(C#N)c(N)nc3c2CCCCCC3)cc1OC	0	0	0	0	0	0
COc1ccc(C2c3cc(OC)c(OC)cc3CC(=O)N2c2ccc(C)c(F)c2)cc1 (centres undefined)	-	0	-	0	?	0
Cc1cc(Cl)ccc1Nc1nc(NCc2ccco2)nc2nccnc12	-	-	-	0	0	-
CCC(NC(=O)CCl)c1ccc(C)cc1 (centres undefined)	?	0	?	?	21µM	0
CC(C)n1nc(C(=O)Nc2cccc(S(=O)(=O)NCc3ccco3)c2)c2ccccc2c1=O	0	-	0	21µM	?	0
CCOC(=O)COc1nc2c(c(-c3ccco3)c1C#N)CCc1ccccc1-2	0	0	0	0	0	0
S=C(Nc1ccc(Nc2ccccc2)cc1)Nc1ccccn1	16µM	0	?	0	?	0
Cc1ccc(SC(C)C(=O)Nc2ccccc2-c2ccccc2)cc1 (centres undefined)	0	0	0	21µM	0	0
C=CCn1c(-c2oc3nc(-c4ccccc4)cc(-c4ccccc4)c3c2N)n[nH]c1=S	0	0	0	9.2µM	0	-
O=P(OC1CCCCC1)(OC1CCCCC1)C(O)c1c(Cl)cccc1Cl (centres undefined)	0	0	0	18.4µM	?	0
COc1ccc(N2CC(NC(=O)c3c(F)cccc3Cl)CC2=O)cc1OC (centres undefined)	-	0	-	0	0	0
O=C1Nc2ccc(Br)cc2/C1=C/C(=O)c1ccc2c(c1)OCO2	?	-	?	?	?	20µM
COc1cccc(-n2nnc3c(=O)n(CC(=O)N4CCC(Cc5ccccc5)CC4)cnc32)c1	0	0	0	5.2µM	?	?
Cc1nc(C)n(CC(=O)N2CCOc3ccc(CN4CCN(C)C[C@@H]4c4ccccc4)cc3C2)n1	-	-	-	-	-	0
Cc1ccccc1OCCn1cc(C=O)c2ccccc21	?	0	0	16µM	?	0
CCOc1ccc(-c2cc(C(=O)NCc3ccccc3Cl)c3ccccc3n2)cc1	-	0	-	0	0	0
COc1ccc(-c2noc(C3CCCN(S(=O)(=O)c4ccc(C)c(Cl)c4)C3)n2)cc1OC (centres undefined)	0	0	0	3.7µM	0	?

Source: PubChem
